Data taken from PubChem BioAssay AID1159580 (chemical genetic matrix, 2015).
Where “and” joins values, the source holds several entries; their conditions need not be identical. Equal values may be shown once. Out of some 5,500 compounds screened, about 2,000 (36%) were called active. About 18% were inconclusive and are not listed. No stated cut-off is given here; in the data, active means normalized growth mostly below about 0.91 (no sharp cut-off); inconclusive means no clear call, values can overlap the other calls; inactive means mostly above about 0.92. The list shows a part of the results.

Experiment: chemical genetic growth profiling, strain panel (AID 1159580);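 further: tested at 20 µM; growth read once vehicle control cultures reached saturation at 30 °C; 1 = growth at the plate median or of vehicle wells; lower values mean less growth of the strain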
Conditions: S. cerevisiae deletion strains, growth OD

Measured: normalized growth

CCOc1ccc(NC(C)=O)cc1
inactive: locus YAL013W, strain DEP1, hits give low values 1.02 | locus YAL021C, strain ccr4, hits give low values 1.01 | locus YAL026C, strain drs2, hits give low values 1.01 | locus YAL030W, strain snc1, hits give low values 1.02 | locus YBL061C, strain skt5, hits give low values 1.02 | locus YBR009C, strain hhf1, hits give low values 1.01 | locus YBR021W, strain FUR4, hits give low values 0.963 | locus YBR023C, strain chs3, hits give low values 1.01 | locus YBR171W, strain sec66, hits give low values 1.02 | locus YBR229C, strain ROT2, hits give low values 1 | locus YBR231C, strain swc5, hits give low values 1.02 | locus YBR279W, strain paf1, hits give low values 1.01 | locus YCL011C, strain gbp2, hits give low values 1.02 | locus YCL016C, strain dcc1, hits give low values 1.02 | locus YCL029C, strain bik1, hits give low values 0.989 | locus YCL061C, strain MRC1, hits give low values 1.01 | locus YCL069W, strain vba3, hits give low values 1.02 | locus YCR088W, strain abp1, hits give low values 1.02 | locus YDL005C, strain med2, hits give low values 1.02 | locus YDL035C, strain GPR1, hits give low values 0.997 | locus YDL040C, strain nat1, hits give low values 1.01 | locus YDL074C, strain BRE1, hits give low values 1.06 | locus YDL101C, strain DUN1, hits give low values 1.01 | locus YDL134C, strain PPH21, hits give low values 1 | locus YDL185W, strain tfp1, hits give low values 0.959 | locus YDL192W, strain arf1, hits give low values 0.991 | locus YDR001C, strain nth1, hits give low values 1.02 | locus YDR069C, strain doa4, hits give low values 1 | locus YDR101C, strain arx1, hits give low values 0.998 | locus YDR137W, strain rgp1, hits give low values 1.03 | locus YDR150W, strain NUM1, hits give low values 0.991 | locus YDR159W, strain sac3, hits give low values 1.01 | locus YDR162C, strain NBP2, hits give low values 1.01 | locus YDR195W, strain ref2 1.02 | locus YDR297W, strain sur2, hits give low values 1.02 | locus YDR318W, strain mcm21, hits give low values 0.997 | locus YDR334W, strain swr1, hits give low values 1.02 | locus YDR335W, strain msn5, hits give low values 1.02 | locus YDR388W, hits give low values 1 | locus YDR392W, strain spt3, hits give low values 0.953 | locus YDR502C, strain sam2, hits give low values 0.994 | locus YEL003W, strain gim4, hits give low values 1.02 | locus YEL037C, strain rad23, hits give low values 1.01 | locus YEL061C, strain CIN8 (second series), hits give low values 1.02 | locus YEL061C, strain CIN8, hits give low values 1.04 | locus YER015W, strain faa2, hits give low values 1.01 | locus YER016W, strain bim1, hits give low values 1 | locus YER110C, hits give low values 0.979 | locus YER111C, strain swi4, hits give low values 1.02 | locus YER155C, strain BEM2 (second series), hits give low values 1.02 | locus YER155C, strain BEM2, hits give low values 0.984 | locus YER167W, strain BCK2, hits give low values 0.979 | locus YFR010W, strain ubp6, hits give low values 1.02 | locus YGL078C, strain dbp3, hits give low values 0.985 | locus YGL086W, strain mad1, hits give low values 0.984 | locus YGL167C, strain pmr1, hits give low values 1.02 | locus YGL173C, strain kem1, hits give low values 1.01 | locus YGL227W, strain vid30, hits give low values 1 | locus YGL240W, strain doc1, hits give low values 1.02 | locus YGL248W, strain PDE1, hits give low values 1.01 | locus YGL253W, strain hxk2, hits give low values 1.01 | locus YGR078C, strain PAC10, hits give low values 1 | locus YGR135W, strain pre9, hits give low values 1 | locus YGR229C, strain SMI1, hits give low values 1.02 | locus YGR252W, strain gcn5, hits give low values 0.986 | locus YHR013C, strain ard1, hits give low values 1.06 | locus YHR027C, strain rpn1, hits give low values 1 | locus YHR030C, strain SLT2, hits give low values 0.984 and 1.02 | locus YHR079C, strain IRE1 (second series), hits give low values 0.995 | locus YHR079C, strain IRE1, hits give low values 1.03 | locus YHR094C, strain hxt1, hits give low values 0.975 | locus YHR129C, strain ARP1, hits give low values 1.01 | locus YHR142W, strain chs7, hits give low values 1.01 | locus YHR200W, strain rpn10, hits give low values 0.992 | locus YIL066C, strain RNR3, hits give low values 1 | locus YIL073C, strain SPO22, hits give low values 0.916 | locus YIL125W, strain kgd1, hits give low values 0.988 | locus YIR030C, strain dcg1, hits give low values 1 | locus YJL092W, strain hpr5, hits give low values 1.01 | locus YJL095W, strain BCK1 (second series), hits give low values 1.01 | locus YJL095W, strain BCK1, hits give low values 1.09 and 1.01 | locus YJL115W, strain asf1, hits give low values 1.01 | locus YJL129C, strain trk1, hits give low values 1.02 | locus YJL134W, strain LCB3, hits give low values 0.985 | locus YJL154C, strain vps35, hits give low values 1.01 | locus YJL164C, strain tpk1, hits give low values 1.02 | locus YJL166W, strain qcr8, hits give low values 1.02 | locus YJL168C, strain set2, hits give low values 0.986 | locus YJL187C, strain SWE1 (second series), hits give low values 0.996 | locus YJL187C, strain SWE1, hits give low values 1.02 | locus YJR043C, strain POL32, hits give low values 1.14 | locus YJR066W, strain TOR1, hits give low values 0.961
